# Measurements reported in article PMC7862700, “An all-to-all approach to the identification of sequence-specific readers for epigenetic DNA modifications on cytosine”.
# How the values were obtained:
# Test in all cases: DAPPL (digital affinity profiling via proximity ligation, sequencing); 10 mM Tris-HCl pH 7.5, 50 mM NaCl, 1 mM DTT, 4% glycerol, room temperature, 30 min; GST-TFs on glutathione beads, 16-mer random dsDNA library, 0.1% formaldehyde crosslink after washing; high values mean tight binding
# Conditions in all cases: protein: recombinant; tags: N-terminal GST; dsDNA, one strand shown
# ETV3L = target: T1, ETV3L (Homo sapiens, UniProt Q6ZN32 1-361)
# T1 sequence: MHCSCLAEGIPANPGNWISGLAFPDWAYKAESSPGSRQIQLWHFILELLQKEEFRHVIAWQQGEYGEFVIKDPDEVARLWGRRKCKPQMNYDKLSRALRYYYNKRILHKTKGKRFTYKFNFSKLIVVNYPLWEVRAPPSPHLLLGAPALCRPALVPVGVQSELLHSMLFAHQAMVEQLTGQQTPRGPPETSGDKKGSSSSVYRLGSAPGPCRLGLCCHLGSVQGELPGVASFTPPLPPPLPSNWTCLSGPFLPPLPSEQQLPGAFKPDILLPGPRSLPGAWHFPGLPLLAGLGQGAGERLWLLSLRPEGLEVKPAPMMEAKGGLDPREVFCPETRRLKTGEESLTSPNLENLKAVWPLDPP
# Outline: (§1)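 Human transcription factors fused to GST were expressed in yeast, captured on glutathione beads, given DNA barcodes and pooled with a GST-only negative control. Pools were incubated with 200 nmole of a 16-mer random double-stranded DNA library in Tris/NaCl/DTT/glycerol buffer at room temperature for 30 min. They were then washed, crosslinked with 0.1% formaldehyde, proximity-ligated (BsaI/T4 ligase, 1 h, 37 °C), PCR-amplified and sequenced on an Illumina NextSeq500. Binding signal is each 6-mer's read frequency for a factor divided by its frequency for the GST control.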
# SPDEF = target: T2, SPDEF (Homo sapiens, UniProt O95238 1-335)
# T2 sequence: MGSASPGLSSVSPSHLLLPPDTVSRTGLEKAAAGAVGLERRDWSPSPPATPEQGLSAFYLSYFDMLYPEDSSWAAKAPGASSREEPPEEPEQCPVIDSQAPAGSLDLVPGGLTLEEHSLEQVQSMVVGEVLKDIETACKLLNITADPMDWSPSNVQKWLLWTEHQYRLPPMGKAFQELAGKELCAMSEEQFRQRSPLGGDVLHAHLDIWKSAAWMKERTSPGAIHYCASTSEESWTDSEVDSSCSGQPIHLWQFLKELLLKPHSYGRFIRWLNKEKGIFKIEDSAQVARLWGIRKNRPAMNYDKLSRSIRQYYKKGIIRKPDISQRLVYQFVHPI
# Outline: as §1
# ERF = target: T3, ERF (Homo sapiens, UniProt P50548 1-548)
# T3 sequence: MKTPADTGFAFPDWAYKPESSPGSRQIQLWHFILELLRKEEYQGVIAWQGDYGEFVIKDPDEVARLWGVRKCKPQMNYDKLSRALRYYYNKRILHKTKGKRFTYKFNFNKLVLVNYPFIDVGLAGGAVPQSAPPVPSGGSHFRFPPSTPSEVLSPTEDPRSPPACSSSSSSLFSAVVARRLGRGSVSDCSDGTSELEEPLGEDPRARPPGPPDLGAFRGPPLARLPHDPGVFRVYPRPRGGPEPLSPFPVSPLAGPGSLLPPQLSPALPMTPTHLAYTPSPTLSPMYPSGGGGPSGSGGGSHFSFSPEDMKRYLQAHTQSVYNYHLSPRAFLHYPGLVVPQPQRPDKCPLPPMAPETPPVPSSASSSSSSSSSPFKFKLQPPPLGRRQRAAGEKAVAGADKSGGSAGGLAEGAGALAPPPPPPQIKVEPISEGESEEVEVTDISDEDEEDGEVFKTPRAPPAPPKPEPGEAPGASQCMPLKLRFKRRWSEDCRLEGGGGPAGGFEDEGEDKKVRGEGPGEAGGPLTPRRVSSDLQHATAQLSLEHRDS
# Outline: as §1
# GABPA = target: T4, GABPA (Homo sapiens, UniProt Q06546 1-454)
# T4 sequence: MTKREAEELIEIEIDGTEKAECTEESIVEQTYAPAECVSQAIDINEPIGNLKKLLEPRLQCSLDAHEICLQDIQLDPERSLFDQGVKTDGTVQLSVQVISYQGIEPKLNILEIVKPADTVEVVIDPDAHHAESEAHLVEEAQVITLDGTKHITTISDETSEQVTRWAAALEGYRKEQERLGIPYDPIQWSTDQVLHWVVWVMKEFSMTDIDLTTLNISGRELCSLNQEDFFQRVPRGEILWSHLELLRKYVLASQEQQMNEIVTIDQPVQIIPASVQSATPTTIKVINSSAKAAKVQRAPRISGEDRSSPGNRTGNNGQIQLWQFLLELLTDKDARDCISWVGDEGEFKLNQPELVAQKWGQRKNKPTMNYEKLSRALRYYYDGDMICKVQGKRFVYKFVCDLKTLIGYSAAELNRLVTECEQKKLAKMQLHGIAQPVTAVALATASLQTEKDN
# Outline: as §1
# ELF1 = ELF1 (Homo sapiens, UniProt P32519 1-619)
# Sequence of ELF1 (P32519 whole entry): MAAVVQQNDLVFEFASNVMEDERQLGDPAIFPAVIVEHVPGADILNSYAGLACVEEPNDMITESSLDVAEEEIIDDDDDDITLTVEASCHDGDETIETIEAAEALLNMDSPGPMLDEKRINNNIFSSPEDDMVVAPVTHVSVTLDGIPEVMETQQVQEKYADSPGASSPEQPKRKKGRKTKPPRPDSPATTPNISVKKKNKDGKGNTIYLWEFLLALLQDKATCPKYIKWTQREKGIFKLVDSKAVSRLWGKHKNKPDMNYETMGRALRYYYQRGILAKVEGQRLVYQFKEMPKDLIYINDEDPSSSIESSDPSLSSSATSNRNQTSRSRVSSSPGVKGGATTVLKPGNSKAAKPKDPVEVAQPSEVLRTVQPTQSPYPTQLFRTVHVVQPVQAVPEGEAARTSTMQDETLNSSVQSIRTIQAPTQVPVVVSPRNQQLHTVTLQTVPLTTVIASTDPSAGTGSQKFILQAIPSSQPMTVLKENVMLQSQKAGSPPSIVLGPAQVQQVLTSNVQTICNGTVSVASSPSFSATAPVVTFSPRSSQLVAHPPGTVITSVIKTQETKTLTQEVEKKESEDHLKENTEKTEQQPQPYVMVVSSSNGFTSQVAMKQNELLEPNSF
# Outline: as §1
# FEV = target: T5, FEV (Homo sapiens, UniProt Q99581 1-238)
# T5 sequence: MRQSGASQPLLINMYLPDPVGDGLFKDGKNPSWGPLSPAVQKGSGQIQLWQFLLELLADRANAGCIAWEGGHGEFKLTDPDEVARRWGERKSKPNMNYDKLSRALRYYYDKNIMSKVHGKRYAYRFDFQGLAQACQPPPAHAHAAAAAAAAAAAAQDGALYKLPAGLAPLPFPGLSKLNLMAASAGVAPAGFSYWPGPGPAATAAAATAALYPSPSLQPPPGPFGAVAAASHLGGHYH
# Outline: as §1
# ETV3 = target: T6, ETV3 (Homo sapiens, UniProt P41162-2 1-143)
# T6 sequence: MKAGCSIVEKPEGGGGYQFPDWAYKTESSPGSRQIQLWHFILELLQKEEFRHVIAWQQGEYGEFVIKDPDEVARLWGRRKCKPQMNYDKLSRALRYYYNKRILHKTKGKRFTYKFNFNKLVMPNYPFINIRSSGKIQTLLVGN
# Outline: as §1
# ETV1 = ETV1 (Homo sapiens, UniProt P50549 1-477)
# Sequence of ETV1 (P50549 whole entry): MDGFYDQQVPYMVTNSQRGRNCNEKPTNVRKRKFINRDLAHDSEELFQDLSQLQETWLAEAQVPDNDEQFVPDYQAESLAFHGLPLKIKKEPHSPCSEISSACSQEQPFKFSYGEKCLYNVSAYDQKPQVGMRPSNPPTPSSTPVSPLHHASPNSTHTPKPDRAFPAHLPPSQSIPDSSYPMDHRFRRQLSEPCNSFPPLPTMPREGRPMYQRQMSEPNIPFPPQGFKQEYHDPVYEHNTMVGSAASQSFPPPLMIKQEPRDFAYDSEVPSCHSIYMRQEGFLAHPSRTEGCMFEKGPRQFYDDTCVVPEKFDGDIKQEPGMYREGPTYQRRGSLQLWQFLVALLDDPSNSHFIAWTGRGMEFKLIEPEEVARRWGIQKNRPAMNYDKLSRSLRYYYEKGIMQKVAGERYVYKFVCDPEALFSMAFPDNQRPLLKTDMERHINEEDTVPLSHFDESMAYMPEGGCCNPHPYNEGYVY
# Outline: as §1
# ERG = target: T7, ERG (Homo sapiens, UniProt P11308 1-479)
# T7 sequence: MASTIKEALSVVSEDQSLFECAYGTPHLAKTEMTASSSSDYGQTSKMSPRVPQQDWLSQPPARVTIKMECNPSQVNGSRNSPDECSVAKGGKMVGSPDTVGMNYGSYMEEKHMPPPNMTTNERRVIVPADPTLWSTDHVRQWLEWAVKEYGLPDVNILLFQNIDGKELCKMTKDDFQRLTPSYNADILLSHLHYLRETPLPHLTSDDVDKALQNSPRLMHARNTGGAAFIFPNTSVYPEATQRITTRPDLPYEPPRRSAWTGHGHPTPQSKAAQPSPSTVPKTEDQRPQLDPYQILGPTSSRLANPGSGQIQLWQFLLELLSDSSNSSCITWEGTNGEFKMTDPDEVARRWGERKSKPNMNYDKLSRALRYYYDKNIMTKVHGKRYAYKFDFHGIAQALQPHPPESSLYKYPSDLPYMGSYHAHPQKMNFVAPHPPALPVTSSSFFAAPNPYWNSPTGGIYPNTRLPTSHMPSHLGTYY
# Outline: as §1
# ETV7 = target: T8, ETV7 (Homo sapiens, UniProt Q9Y603 1-341)
# T8 sequence: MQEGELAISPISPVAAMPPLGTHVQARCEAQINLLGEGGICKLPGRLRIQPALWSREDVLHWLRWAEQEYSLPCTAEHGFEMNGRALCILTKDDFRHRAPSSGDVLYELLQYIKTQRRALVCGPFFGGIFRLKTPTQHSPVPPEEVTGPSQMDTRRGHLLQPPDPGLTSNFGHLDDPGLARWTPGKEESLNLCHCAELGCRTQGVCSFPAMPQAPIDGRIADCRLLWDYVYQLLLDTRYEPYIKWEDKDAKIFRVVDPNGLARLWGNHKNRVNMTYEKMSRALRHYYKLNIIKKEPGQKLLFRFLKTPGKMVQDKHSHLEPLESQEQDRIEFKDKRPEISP
# Outline: as §1
# SPI1 = SPI1 (Homo sapiens, UniProt P17947 1-270)
# Outline: as §1
# ETS2 = target: T9, ETS2 (Homo sapiens, UniProt P15036 1-469)
# T9 sequence: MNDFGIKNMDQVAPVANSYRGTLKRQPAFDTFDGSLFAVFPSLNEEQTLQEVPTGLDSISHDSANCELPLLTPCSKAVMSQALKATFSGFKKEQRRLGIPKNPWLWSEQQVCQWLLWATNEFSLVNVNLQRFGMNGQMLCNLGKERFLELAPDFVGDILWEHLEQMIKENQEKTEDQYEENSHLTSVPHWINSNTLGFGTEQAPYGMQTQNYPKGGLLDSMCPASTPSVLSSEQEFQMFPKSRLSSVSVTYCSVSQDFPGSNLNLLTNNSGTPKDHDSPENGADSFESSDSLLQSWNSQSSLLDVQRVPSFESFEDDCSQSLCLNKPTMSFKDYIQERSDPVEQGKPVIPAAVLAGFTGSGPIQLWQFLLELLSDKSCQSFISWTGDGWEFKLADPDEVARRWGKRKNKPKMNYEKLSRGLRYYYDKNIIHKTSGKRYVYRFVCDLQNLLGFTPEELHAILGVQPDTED
# Outline: as §1
# EHF = target: T10, EHF (Homo sapiens, UniProt Q9NZC4 1-300)
# T10 sequence: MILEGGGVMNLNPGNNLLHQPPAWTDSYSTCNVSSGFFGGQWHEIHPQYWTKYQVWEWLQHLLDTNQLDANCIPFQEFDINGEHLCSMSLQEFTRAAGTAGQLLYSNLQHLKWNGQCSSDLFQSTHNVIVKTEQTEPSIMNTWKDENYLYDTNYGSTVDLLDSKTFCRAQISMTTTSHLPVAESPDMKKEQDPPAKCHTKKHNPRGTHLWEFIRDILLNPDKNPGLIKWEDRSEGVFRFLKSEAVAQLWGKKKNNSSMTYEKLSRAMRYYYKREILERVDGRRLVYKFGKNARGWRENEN
# Outline: as §1
# SPIB = SPIB (Homo sapiens, UniProt Q01892 1-262)
# Sequence of SPIB (Q01892 whole entry): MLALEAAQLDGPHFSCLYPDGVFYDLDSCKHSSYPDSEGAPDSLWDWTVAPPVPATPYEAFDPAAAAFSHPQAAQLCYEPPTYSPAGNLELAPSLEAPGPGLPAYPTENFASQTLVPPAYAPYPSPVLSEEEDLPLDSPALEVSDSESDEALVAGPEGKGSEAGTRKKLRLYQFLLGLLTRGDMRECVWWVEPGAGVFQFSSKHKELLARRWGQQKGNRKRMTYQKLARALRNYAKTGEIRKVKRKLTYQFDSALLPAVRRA
# Outline: as §1
# ELK3 = target: T11, ELK3 (Homo sapiens, UniProt P41970 1-407)
# T11 sequence: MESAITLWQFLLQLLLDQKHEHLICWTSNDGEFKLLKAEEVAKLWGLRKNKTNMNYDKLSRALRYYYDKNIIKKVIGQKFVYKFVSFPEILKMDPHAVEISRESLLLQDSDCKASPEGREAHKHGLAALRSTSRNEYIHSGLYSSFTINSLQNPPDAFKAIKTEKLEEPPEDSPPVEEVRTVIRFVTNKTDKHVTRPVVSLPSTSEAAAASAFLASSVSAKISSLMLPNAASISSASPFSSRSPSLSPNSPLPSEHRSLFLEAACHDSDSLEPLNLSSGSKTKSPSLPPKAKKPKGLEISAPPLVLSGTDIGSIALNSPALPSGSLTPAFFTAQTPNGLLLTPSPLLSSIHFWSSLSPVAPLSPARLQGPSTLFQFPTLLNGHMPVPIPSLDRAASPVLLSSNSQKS
# Outline: as §1
# ETV6 = ETV6 (Homo sapiens, UniProt P41212 1-452)
# Sequence of ETV6 (P41212 whole entry): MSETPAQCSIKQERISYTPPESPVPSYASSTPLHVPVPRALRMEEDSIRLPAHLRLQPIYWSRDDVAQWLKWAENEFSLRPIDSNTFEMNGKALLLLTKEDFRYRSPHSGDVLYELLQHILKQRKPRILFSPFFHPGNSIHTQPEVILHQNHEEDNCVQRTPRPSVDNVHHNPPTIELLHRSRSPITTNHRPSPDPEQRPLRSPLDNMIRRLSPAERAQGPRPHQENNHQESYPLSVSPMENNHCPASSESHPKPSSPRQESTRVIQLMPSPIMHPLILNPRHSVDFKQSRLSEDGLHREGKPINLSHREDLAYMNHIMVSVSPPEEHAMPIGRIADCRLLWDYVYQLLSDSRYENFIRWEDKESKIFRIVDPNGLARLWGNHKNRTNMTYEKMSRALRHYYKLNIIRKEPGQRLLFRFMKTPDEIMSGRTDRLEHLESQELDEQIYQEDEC
# Outline: as §1
sequence,measurement,setting,value
AGCGCA,binding signal,ETV3L,"1.01 fold enrichment (6-mer frequency, TF over GST control)"
GGGTCT,binding signal,SPDEF,"1.01 fold enrichment (6-mer frequency, TF over GST control)"
TGGGCC,binding signal,ERF,"1.03 fold enrichment (6-mer frequency, TF over GST control)"
AGGACT,binding signal,GABPA,"1.05 fold enrichment (6-mer frequency, TF over GST control)"
same,binding signal,ELF1,"1 fold enrichment (6-mer frequency, TF over GST control)"
same,binding signal,FEV,"1.01 fold enrichment (6-mer frequency, TF over GST control)"
same,binding signal,ETV3,"1.06 fold enrichment (6-mer frequency, TF over GST control)"
CGCGGT,binding signal,ETV1,"1.03 fold enrichment (6-mer frequency, TF over GST control)"
GCAACG,binding signal,GABPA,"1.03 fold enrichment (6-mer frequency, TF over GST control)"
same,binding signal,ERG,"1 fold enrichment (6-mer frequency, TF over GST control)"
same,binding signal,ERF,"1.01 fold enrichment (6-mer frequency, TF over GST control)"
AGCACC,binding signal,ERF,"1.03 fold enrichment (6-mer frequency, TF over GST control)"
same,binding signal,ETV3L,"1.04 fold enrichment (6-mer frequency, TF over GST control)"
GGGCTG,binding signal,GABPA,"1.03 fold enrichment (6-mer frequency, TF over GST control)"
same,binding signal,ERF,"1.03 fold enrichment (6-mer frequency, TF over GST control)"
same,binding signal,ETV3L,"1.03 fold enrichment (6-mer frequency, TF over GST control)"
same,binding signal,ETV7,"1.05 fold enrichment (6-mer frequency, TF over GST control)"
GACACC,binding signal,ETV3L,"1.01 fold enrichment (6-mer frequency, TF over GST control)"
AGTTCA,binding signal,SPI1,"1.01 fold enrichment (6-mer frequency, TF over GST control)"
same,binding signal,ETV3L,"1.04 fold enrichment (6-mer frequency, TF over GST control)"
same,binding signal,ETS2,"1 fold enrichment (6-mer frequency, TF over GST control)"
GTCTGT,binding signal,ETV1,"1.01 fold enrichment (6-mer frequency, TF over GST control)"
GGCCAC,binding signal,GABPA,"1.02 fold enrichment (6-mer frequency, TF over GST control)"
same,binding signal,ELF1,"1.03 fold enrichment (6-mer frequency, TF over GST control)"
same,binding signal,EHF,"1.03 fold enrichment (6-mer frequency, TF over GST control)"
same,binding signal,FEV,"1.05 fold enrichment (6-mer frequency, TF over GST control)"
same,binding signal,ETS2,"1 fold enrichment (6-mer frequency, TF over GST control)"
GTGGAC,binding signal,ERF,"1.03 fold enrichment (6-mer frequency, TF over GST control)"
GTCTGC,binding signal,GABPA,"1.01 fold enrichment (6-mer frequency, TF over GST control)"
GGTTGC,binding signal,SPIB,"1 fold enrichment (6-mer frequency, TF over GST control)"
same,binding signal,ETV3L,"1.01 fold enrichment (6-mer frequency, TF over GST control)"
GATGTG,binding signal,SPDEF,"1.18 fold enrichment (6-mer frequency, TF over GST control)"
same,binding signal,ETV3,"1.01 fold enrichment (6-mer frequency, TF over GST control)"
CCGGGC,binding signal,SPDEF,"1.05 fold enrichment (6-mer frequency, TF over GST control)"
AAGGGG,binding signal,SPI1,"1.36 fold enrichment (6-mer frequency, TF over GST control)"
same,binding signal,ELK3,"1.05 fold enrichment (6-mer frequency, TF over GST control)"
same,binding signal,ETV1,"1.07 fold enrichment (6-mer frequency, TF over GST control)"
CGGAAT,binding signal,SPDEF,"1 fold enrichment (6-mer frequency, TF over GST control)"
same,binding signal,ETV3,"1.02 fold enrichment (6-mer frequency, TF over GST control)"
same,binding signal,ETV6,"1.01 fold enrichment (6-mer frequency, TF over GST control)"
GGGAAG,binding signal,ETV6,"1.04 fold enrichment (6-mer frequency, TF over GST control)"
